Screening results (PubChem)
PNC assembly inh: inhibitors of perinucleolar compartment assembly | PC3M PTB-GFP, PNC prevalence imaging, 16 h; stronger effect = lower value | activity change (PNC), negative = inhibition, % at 10 µM | actives 3.1% (n = 140,000);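 active = readout at or below -70, meaning at least 70% loss of cells showing the perinucleolar compartment, a nuclear body marking cancer cells; inconclusive = readout between -30 and a set limit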;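 note: plate controls were DMSO wells for no effect and camptothecin positive control wells for full effect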
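Read-out is percentage of cells bearing a perinucleolar compartment, from automated 20x imaging of fixed, Hoechst-stained PC3M PTB-GFP cells. Cells were seeded 4 h, then exposed 16 h to compound (23 nl of library stock) in duplicate plates.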
Luc counter: blocks Kinase-Glo luciferase, a counter-screen artifact. actives 0.28% (n = 200,000). Kinase-Glo luciferase, ATP luminescence, 8 min. Q27757. Potency, µM (highest dose often 38.3 µM), without a hit: at the top dose activity change, negative = inhibition, actives largely listed as inhibitors; active = well fitted inhibition curve with a large enough effect; inconclusive = small, poorly fitted or top-dose-only effect; note: potency is the fitted concentration of half-maximal effect; nearly all actives have a fitted effect of over 60% in size
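Light output from Kinase-Glo luciferase with luciferin and 10 uM ATP in 50 mM imidazole pH 7.2, KCl, MgCl2, Tween 20, BSA; compound pin-delivered, 8-min ambient incubation, then luminescence read.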
ALDH1A1 inh: ALDH1A1 (human) enzyme inhibition. P00352. actives 7.3% (n = 220,000). Purified ALDH1A1, NADH fluorescence, propionaldehyde substrate. Potency, µM (series often up to 75.3 µM), inactives show top-dose activity, negative = inhibition, actives largely listed as inhibitors;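 note: potency is the fitted concentration of half-maximal effect; plate controls were no enzyme wells and a reference inhibitor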
HPGD block: inhibitors of human 15-hydroxyprostaglandin dehydrogenase (HPGD) | P15428 | purified HPGD, NADH fluorescence kinetic, PGE2 substrate | Potency, µM, inactives show at the highest dose activity change, negative = inhibition, most hits filed as inhibitors | actives 4.3% (n = 150,000); note: potency is the fitted concentration of half-maximal effect
Target sequence (P15428 whole entry, looked up): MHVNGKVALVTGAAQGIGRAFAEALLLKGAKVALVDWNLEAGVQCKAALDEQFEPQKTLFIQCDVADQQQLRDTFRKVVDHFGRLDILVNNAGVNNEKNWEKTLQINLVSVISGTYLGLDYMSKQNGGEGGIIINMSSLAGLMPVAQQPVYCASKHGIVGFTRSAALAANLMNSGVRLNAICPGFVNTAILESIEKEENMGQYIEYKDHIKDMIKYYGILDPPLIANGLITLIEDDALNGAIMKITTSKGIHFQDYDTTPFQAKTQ
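20 nM HPGD preincubated 15 min at room temperature with compound in 50 mM Tris-HCl pH 8, 0.01% Tween 20. Started with 1 mM NAD+ and 30 uM prostaglandin E2; NADH fluorescence (360/450 nm) read 5 times over 30-s intervals, last minus first.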
LMNA splice mod: changes lamin A minigene splicing in HeLa cells. HeLa LMNA splicing GFP/RFP minigene ratio, 48 h. Potency, µM (highest dose often 46.1 µM), for inactives: at the top dose ratio change, negative = inhibition, hits mostly inhibitors. actives 0.01% (n = 200,000); active = well fitted inhibition curve with a large enough effect in the signal ratio, with a control signal flat, not every such curve was filed as active; inconclusive = small, poorly fitted or top-dose-only effect, or effect the other way, or a change in a side signal; the % refers to the signal ratio; note: potency is the fitted concentration of half-maximal effect
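S3 HeLa stable clones carrying a lamin A-EGFP splicing minigene plus DsRed2 were seeded at 600 cells/well in Opti-MEM with 2% FBS, pin-dosed and incubated 48 h at 37°C. Acumen cytometry (488 nm) gave the GFP/RFP total-intensity ratio.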
* marks the source's active call; other numbers are inactive results; [ ] = another dose, or the depositor's remark. Most compounds without a hit are left out; they make up all but 10% or so of the library. Unless noted, calls come from the whole dose curve; as a rule, active = well fitted inhibition curve with a large enough effect (not every such curve was filed as active); inconclusive = small, poorly fitted or top-dose-only effect, or another doubt; inactive = no such curve, though single readings can be large or run the other way. Unless noted, % is set by controls: 0 for no effect and ±100 for the full control effect.

For CCC(=O)Nc1cc(-c2nn3c(C)nnc3s2)ccc1C the results were PNC assembly inh -4, Luc counter -1%, ALDH1A1 inh 12%, HPGD block 1% and LMNA splice mod inconclusive.
Screening CCOc1ccc(NC(=O)CN2CCN(CC(=O)Nc3ccc(F)cc3)CC2)cc1 returned PNC assembly inh -21, Luc counter -3%, ALDH1A1 inh 12µM*, HPGD block -1% and LMNA splice mod 3%.
CCN1C(=O)/C(=C\C=C2/C=CC=CN2CC)SC1=S was read as PNC assembly inh inconclusive, Luc counter inconclusive, ALDH1A1 inh 25µM*, HPGD block -4% and LMNA splice mod 3%.
For C[C@]12CC[C@@H]3c4ccc(O)cc4CC[C@H]3[C@@H]1C[C@H](O)C2O (stereo partly drawn) the results were LMNA splice mod 2%.
`Cc1csc(Nc2cccc3ccccc23)n1` gave Luc counter -1%, ALDH1A1 inh inconclusive and LMNA splice mod -6%[9.22 µM].
For CC(C)NC(=S)NN=C1CCC(c2ccccc2)CC1 (stereo not drawn) the results were Luc counter 3%, ALDH1A1 inh 1% and LMNA splice mod 6%[46 µM].
Cc1ccc(S(=O)(=O)NCCOc2nc(N(C)C)nc(N3CCOCC3)n2)cc1 was read as PNC assembly inh -93*, Luc counter 2%, ALDH1A1 inh 13%, HPGD block -8% and LMNA splice mod 13%.
For COc1ccc(CNC(=O)CCCN2C(=O)CSc3c2c(C)nn3-c2ccccc2)c(OC)c1 the results were LMNA splice mod 1%[46 µM].
For COc1ccc(-n2c(Cc3cccn3C)nnc2SCC(=O)Nc2ccccc2F)cc1 the results were PNC assembly inh -108*, Luc counter 7%, ALDH1A1 inh 16µM*, HPGD block 1% and LMNA splice mod -7%.
`N#C/C(=C/c1cn(CC(=O)O)c2ccccc12)C(=O)Nc1ccccc1` gave Luc counter 4%, ALDH1A1 inh 25µM* and LMNA splice mod inconclusive.
For Cc1ccc([N+](=O)[O-])c(N)c1 the results were ALDH1A1 inh -6% and HPGD block -4%.
O=C(N/N=C/c1cc2c(cc1Br)OCO2)c1ccccn1 was read as ALDH1A1 inh 0%.
For COc1ccc(N(CC(=O)Nc2ccccc2C(=O)NCc2ccco2)S(C)(=O)=O)cc1 the results were PNC assembly inh 7, Luc counter -3%, ALDH1A1 inh 11µM*, HPGD block -11% and LMNA splice mod 6%.
Screening Cc1n[nH]c(C)c1SCC(=O)Nc1ccc(F)cc1 returned PNC assembly inh -100*, Luc counter 1%, ALDH1A1 inh -5%, HPGD block -11% and LMNA splice mod -16%.
Screening Cc1noc(-c2ccc(-c3noc(-c4ccc(Cl)cc4)n3)cc2)n1 returned LMNA splice mod -6%[46 µM].
`CC(C)C1O[C@H](/C=C\c2ccccc2)OCC1(C)C` (stereo partly drawn) gave Luc counter -6%[7.66 µM], ALDH1A1 inh inconclusive and HPGD block -12%.
For Cc1nnc2c(NC3CCCC3)nc3ccccc3n12 the results were Luc counter 0% and ALDH1A1 inh inconclusive.
Screening CCN1C(=O)c2cccc3c(NC(=O)c4ccc(S(=O)(=O)N5CCOCC5)cc4)ccc1c23 returned PNC assembly inh inconclusive, Luc counter 0%, ALDH1A1 inh 2µM*, HPGD block -13% and LMNA splice mod inconclusive.
For COc1cccc(NC(=O)CSc2nnc(Cc3cccn3C)n2-c2ccc(F)cc2)c1 the results were PNC assembly inh -18, Luc counter -2%, ALDH1A1 inh 14µM*, HPGD block -22% and LMNA splice mod -12%.
`N#CCCn1c(=O)c(-c2cccs2)nc2cnc(N3CCOCC3)nc21` gave ALDH1A1 inh inconclusive and LMNA splice mod 12%.
For COc1ccc2c(c1)nc(SCC(=O)c1ccc(Br)s1)n2C the results were PNC assembly inh -24, Luc counter -8%, ALDH1A1 inh 28µM*, HPGD block inconclusive and LMNA splice mod -2%.
Screening Cc1cccc(C)c1NC(=O)[C@H](C)N returned Luc counter -1%[17.1 µM], ALDH1A1 inh 6%[20.9 µM], HPGD block 0% and LMNA splice mod inconclusive.
`Cc1cc(-c2nsc(=O)o2)c(S(C)(=O)=O)s1` gave PNC assembly inh 24, Luc counter 6%, ALDH1A1 inh 2.8µM*, HPGD block 4.5µM* and LMNA splice mod -9%.
Screening O=C1CCC/C1=C/Nc1ccc2c(c1)OCO2 returned PNC assembly inh inconclusive, Luc counter -1%, ALDH1A1 inh inconclusive, HPGD block -12% and LMNA splice mod -3%.
For CCC(=O)Nc1ccc(S(=O)(=O)NCc2cccn2Cc2cccc(C)c2)cc1 the results were LMNA splice mod -2%[46 µM].
COc1cccc(CNC(=O)C(=O)NCC(c2ccco2)S(=O)(=O)c2cccs2)c1 (stereo not drawn) was read as LMNA splice mod -8%[46 µM].
For N#CC1=C(N)Oc2cc3ccccc3cc2C1c1cccnc1 (stereo not drawn) the results were PNC assembly inh -90*, Luc counter 0%, ALDH1A1 inh 14µM*, HPGD block 28µM* and LMNA splice mod -18%.
For COc1ccc(-c2cc3ccc(O)c(CN4CCOCC4)c3oc2=O)cc1OC the results were LMNA splice mod -4%[46 µM].
`CN(/C=C/C(=C\C=[N+](C)c1ccccc1)OCCCS(=O)(=O)[O-])c1ccccc1` gave Luc counter 2% and ALDH1A1 inh 32µM*.
c1ccc(-c2nc(-c3cccs3)c(NC3CCCCC3)o2)cc1 was read as Luc counter -2%, ALDH1A1 inh 2% and HPGD block -10%.
For COc1ccc(-n2c(CNC(=O)c3ccc(S(=O)(=O)N4CCCC4)cc3)n[nH]c2=S)cc1 the results were PNC assembly inh inconclusive, Luc counter -5%, ALDH1A1 inh 10µM*, HPGD block -7% and LMNA splice mod 5%.
